From the supplement of paper PMC10849652
Of roughly 7,900 targets only a part is listed; those with a hit were picked by preference. About 0.6% of all pairs of compound and target were hits. A number with no mark means an inactive call.

Legend:
Assay in all cases: log2 fold change, soluble protein after heating vs DMSO (PISA); higher = thermal stabilisation; K562 cells, 10 uM, 30 min; active = over 0.2 and 3.5 SD of the protein, either way, in both replicates (recomputed)
[1] = compound: CC[C@@H]1C(=O)N(C)c2cnc(Nc3ccc(C(=O)NC4CCN(C)CC4)cc3OC)nc2N1C1CCCC1
Summary of the method: (§1)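 K562 cells at 2×10^6 cells/mL were treated for 30 min with 10 μM compound, and aliquots were heated for 3 min over 48°C-58°C before pooling. Extraction used PBS with 0.5% NP-40 at 4°C, and soluble protein was the supernatant after 21,000xg for 90 min, measured by TMTpro 16plex LC-MS/MS with channel sums equalised. Thermal stability values, relative to control samples and from duplicates, are log2 fold changes.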

[2] = compound: CC[C@@H]1C(=O)N(C)c2cnc(Nc3ccc(C(=O)N[C@H]4CC[C@H](N5CCN(CC6CC6)CC5)CC4)cc3OC)nc2N1C(C)C [volasertib]
Summary of the method: as §1

[3] = compound: CC[C@H](C)N1C=C(C2=C(C=C(C=C21)C3=CN=C(C=C3)N4CCNCC4)C(=O)NCC5=C(C=C(NC5=O)C)C)C
Summary of the method: as §1

[4] = compound: CC[C@H](C)[C@@H](C(=O)N[C@@H]([C@@H](C)O)C(=O)N[C@@H](CC(C)C)C(=O)[C@]1(CO1)C)NC(=O)[C@H]([C@@H](C)CC)N(C)C(=O)C [epoxomicin]
Summary of the method: as §1

[5] = compound: CCn1c(C(=O)N(C2CC2)C2CC2)cc2c3c(ncn3C)c(Nc3cc(C)n(C)n3)nc21
Summary of the method: as §1

[6] = compound: CCn1cc(-c2ccnc3[nH]c(-c4cccc(CN(C)C)c4)cc23)c(-c2ccc(NC(=O)N(C)C)cc2)n1
Summary of the method: as §1

[7] = compound: CN(C)CC(=O)Nc1ccc2[nH]c(=O)c3ccccc3c2c1
Summary of the method: as §1

[8] = compound: CN(CCOC1=CC=C(C=C1)C[C@H]2C(=O)NC(=O)S2)C3=CC=CC=N3 (racemic) [rosiglitazone]
Summary of the method: as §1

[9] = compound: CN1C2=C(C3=C1C(=O)N(N=C3)CC4=CC(=CC=C4)N)SC(=C2)S(=O)C
Summary of the method: as §1

[10] = compound: CN1CCC(CNc2ccc3ncc(-c4cccc(OC(F)(F)F)c4)n3n2)CC1
Summary of the method: as §1

Chain of UniProt Q86X83 (Q86X83 whole entry, looked up): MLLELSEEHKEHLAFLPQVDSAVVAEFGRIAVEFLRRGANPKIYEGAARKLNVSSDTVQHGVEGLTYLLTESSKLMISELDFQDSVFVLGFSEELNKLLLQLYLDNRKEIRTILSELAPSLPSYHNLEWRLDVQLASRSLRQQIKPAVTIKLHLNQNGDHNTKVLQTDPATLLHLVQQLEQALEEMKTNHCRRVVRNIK
Chain of UniProt A5YKK6 (A5YKK6 whole entry, looked up): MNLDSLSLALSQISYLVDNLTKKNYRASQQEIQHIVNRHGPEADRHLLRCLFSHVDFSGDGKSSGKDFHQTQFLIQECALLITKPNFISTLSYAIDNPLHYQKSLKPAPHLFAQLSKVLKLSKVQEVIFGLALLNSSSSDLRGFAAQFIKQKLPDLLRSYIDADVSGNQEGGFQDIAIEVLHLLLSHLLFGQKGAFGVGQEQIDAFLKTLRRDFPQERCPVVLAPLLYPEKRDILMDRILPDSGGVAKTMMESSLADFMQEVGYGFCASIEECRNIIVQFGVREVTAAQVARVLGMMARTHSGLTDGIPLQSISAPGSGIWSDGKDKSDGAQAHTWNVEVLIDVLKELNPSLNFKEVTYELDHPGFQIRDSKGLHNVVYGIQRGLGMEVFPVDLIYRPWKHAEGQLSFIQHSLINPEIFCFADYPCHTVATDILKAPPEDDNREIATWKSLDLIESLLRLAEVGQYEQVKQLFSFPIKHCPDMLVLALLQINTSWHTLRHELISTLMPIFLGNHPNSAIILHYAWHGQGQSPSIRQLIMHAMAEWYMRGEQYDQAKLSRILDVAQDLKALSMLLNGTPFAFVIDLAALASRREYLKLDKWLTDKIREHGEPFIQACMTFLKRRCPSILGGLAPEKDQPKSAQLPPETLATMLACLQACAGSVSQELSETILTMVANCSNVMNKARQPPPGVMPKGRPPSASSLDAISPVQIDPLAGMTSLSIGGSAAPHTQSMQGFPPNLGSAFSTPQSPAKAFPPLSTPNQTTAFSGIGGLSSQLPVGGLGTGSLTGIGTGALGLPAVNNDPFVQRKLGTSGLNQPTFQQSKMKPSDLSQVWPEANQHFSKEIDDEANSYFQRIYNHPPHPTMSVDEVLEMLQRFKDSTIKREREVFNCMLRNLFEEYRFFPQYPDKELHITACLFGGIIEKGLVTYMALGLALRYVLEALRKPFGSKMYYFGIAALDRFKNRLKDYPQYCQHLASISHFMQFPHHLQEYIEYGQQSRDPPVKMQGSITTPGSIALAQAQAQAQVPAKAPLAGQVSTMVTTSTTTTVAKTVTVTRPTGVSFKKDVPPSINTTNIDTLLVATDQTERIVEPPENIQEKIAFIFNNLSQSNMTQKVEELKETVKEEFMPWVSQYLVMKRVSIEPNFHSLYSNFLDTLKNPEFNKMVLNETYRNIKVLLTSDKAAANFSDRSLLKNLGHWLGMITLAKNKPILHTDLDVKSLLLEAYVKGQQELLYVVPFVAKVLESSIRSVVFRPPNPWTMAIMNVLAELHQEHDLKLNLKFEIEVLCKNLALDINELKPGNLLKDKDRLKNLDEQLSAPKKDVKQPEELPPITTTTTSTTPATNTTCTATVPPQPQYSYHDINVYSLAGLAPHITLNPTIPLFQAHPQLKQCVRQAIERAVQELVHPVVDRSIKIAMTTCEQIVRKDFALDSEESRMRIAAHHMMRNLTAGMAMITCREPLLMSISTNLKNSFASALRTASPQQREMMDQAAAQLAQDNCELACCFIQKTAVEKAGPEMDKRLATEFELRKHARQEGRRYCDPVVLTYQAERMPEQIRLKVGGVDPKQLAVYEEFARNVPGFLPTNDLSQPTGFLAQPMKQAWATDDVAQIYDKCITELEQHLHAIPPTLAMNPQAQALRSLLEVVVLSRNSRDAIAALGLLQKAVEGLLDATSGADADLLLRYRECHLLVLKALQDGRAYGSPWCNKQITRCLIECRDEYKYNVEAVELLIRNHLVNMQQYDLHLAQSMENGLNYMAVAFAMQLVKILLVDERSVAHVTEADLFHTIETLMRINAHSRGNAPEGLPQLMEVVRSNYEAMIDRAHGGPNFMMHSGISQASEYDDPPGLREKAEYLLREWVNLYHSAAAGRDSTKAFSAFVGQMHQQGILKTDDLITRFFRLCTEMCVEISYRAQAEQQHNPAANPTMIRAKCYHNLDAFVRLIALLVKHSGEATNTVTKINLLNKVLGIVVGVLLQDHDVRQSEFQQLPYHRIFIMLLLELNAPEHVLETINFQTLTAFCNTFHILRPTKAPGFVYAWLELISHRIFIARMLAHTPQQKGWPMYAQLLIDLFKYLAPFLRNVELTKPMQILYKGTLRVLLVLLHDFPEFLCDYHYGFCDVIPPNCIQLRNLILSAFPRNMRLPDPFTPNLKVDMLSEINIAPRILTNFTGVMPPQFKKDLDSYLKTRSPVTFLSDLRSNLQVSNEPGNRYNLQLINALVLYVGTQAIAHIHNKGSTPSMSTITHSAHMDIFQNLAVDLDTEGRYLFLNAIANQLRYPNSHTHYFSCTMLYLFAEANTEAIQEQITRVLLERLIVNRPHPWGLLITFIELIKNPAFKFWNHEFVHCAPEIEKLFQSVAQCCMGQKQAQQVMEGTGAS
Chain of UniProt Q8IUI8 (Q8IUI8 whole entry, looked up): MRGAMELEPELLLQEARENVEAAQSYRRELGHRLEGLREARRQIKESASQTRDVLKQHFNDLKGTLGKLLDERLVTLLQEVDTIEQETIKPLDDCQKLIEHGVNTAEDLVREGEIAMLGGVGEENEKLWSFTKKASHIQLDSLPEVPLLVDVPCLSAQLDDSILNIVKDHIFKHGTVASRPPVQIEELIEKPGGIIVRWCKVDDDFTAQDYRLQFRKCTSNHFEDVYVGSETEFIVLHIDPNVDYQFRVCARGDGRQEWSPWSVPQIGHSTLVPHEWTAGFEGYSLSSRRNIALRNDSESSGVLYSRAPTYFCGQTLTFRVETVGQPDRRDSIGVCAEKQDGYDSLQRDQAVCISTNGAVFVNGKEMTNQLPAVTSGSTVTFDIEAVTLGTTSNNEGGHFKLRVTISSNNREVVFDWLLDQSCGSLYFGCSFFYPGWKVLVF
Chain of UniProt P68400 (P68400 whole entry, looked up): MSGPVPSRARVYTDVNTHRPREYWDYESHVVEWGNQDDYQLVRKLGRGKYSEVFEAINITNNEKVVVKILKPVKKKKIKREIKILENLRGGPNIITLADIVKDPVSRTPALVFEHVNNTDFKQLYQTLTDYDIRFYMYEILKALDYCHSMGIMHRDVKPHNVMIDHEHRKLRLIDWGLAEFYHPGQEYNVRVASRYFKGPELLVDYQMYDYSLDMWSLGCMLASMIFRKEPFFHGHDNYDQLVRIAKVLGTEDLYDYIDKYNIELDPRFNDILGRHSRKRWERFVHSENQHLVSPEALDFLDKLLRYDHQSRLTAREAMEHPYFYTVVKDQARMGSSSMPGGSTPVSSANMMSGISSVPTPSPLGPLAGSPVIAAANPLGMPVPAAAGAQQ
Chain of UniProt P41208 (P41208 whole entry, looked up): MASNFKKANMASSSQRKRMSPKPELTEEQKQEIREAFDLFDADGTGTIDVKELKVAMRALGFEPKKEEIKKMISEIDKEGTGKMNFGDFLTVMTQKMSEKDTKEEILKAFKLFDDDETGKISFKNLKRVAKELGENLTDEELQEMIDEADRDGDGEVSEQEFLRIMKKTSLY
Chain of UniProt Q8N684 (Q8N684 whole entry, looked up): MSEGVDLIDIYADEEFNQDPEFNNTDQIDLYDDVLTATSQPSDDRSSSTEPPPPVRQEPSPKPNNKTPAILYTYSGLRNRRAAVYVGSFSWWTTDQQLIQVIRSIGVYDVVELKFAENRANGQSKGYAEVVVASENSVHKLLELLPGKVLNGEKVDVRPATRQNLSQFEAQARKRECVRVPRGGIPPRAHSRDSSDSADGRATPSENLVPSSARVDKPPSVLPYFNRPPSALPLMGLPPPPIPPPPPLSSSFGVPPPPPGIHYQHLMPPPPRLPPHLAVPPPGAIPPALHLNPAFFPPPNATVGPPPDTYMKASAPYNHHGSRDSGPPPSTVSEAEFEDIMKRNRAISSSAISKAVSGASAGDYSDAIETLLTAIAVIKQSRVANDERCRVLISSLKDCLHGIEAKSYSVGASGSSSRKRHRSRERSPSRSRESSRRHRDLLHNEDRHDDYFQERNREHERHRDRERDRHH
Chain of UniProt Q5T6V5 (Q5T6V5 whole entry, looked up): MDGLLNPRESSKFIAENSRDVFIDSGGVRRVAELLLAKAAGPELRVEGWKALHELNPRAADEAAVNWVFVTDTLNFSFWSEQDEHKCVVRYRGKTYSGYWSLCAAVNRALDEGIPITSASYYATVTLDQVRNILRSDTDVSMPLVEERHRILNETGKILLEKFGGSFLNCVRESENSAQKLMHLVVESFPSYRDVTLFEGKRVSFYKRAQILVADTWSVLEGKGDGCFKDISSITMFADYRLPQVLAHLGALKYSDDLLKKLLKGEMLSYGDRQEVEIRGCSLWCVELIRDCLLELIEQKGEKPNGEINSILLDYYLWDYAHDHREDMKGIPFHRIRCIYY
Chain of UniProt P46109 (P46109 whole entry, looked up): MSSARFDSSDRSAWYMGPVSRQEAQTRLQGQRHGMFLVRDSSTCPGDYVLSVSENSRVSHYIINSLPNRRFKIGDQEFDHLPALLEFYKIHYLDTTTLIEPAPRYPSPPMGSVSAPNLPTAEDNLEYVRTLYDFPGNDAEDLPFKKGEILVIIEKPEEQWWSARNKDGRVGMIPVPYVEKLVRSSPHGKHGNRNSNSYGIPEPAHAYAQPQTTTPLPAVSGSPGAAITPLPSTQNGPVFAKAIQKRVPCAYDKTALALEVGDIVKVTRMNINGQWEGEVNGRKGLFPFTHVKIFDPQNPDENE
Chain of UniProt Q9Y6H1 (Q9Y6H1 whole entry, looked up): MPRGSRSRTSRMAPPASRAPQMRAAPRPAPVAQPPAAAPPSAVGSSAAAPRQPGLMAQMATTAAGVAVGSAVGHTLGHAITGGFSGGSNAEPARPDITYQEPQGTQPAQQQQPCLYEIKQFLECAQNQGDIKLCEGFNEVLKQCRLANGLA

| Target | log2 fold change [1] | log2 fold change [2] | log2 fold change [3] | log2 fold change [4] | log2 fold change [5] | log2 fold change [6] | log2 fold change [7] | log2 fold change [8] | log2 fold change [9] | log2 fold change [10] |
| --- | --- | --- | --- | --- | --- | --- | --- | --- | --- | --- |
| CETN2 (UniProt P41208) | 0.149 | 0.159 | -0.006 | -0.074 | 0.074 | 0.065 | -0.058 | -0.01 | -0.018 | 0.037 |
| CSNK2A1 (UniProt P68400) | 0.007 | 0.04 | 0.002 | -0.012 | 0.003 | -0.117 | -0.007 | 0.024 | -0.04 | -0.233 |
| C9orf64 (UniProt Q5T6V5) | -0.066 | -0.309 | 0.103 | -0.004 | -0.094 | -0.149 | 0.075 | 0.119 | -0.007 | -0.396 (active) |
| CHCHD2 (UniProt Q9Y6H1) | 0.04 | 0.103 | -0.034 | 0.026 | -0.027 | -0.055 | -0.004 | 0.04 | -0.058 | 0.044 |
| CNOT1 (UniProt A5YKK6) | -0.051 | -0.312 (active) | 0.056 | -0.028 | -0.028 | 0.028 | 0.061 | 0.013 | 0.011 | -0.082 |
| CRKL (UniProt P46109) | -0.012 | -0.039 | 0.007 | 0 | 0.008 | 0 | 0.012 | 0.017 | 0 | -0.016 |
| CHD3 isoform 3 (UniProt Q12873) | -0.093 | -0.757 (active) | 0.149 | 0.017 | -0.042 | 0.067 | 0.126 | 0.048 | 0.099 | -0.144 |
| CRLF3 (UniProt Q8IUI8) | -0.085 | -0.277 | 0.067 | 0 | -0.069 | -0.041 | 0.024 | 0.041 | 0.031 | -0.268 (active) |
| CBS (UniProt P35520) | 0.007 | 0.036 | -0.049 | 0.035 | -0.019 | 0.02 | -0.012 | 0.012 | -0.073 | -0.03 |
| CDK12 (UniProt Q9NYV4) | 0.147 | 0.237 | 0.016 | -0.363 | -0.005 | 0.041 | -0.027 | -0.101 | 0.392 | -0.102 |
| CHCHD1 (UniProt Q96BP2) | -0.054 | -0.32 | -0.001 | -0.026 | -0.028 | -0.009 | 0.02 | 0.035 | 0.033 | -0.191 |
| CERS2 (UniProt Q96G23) | -0.148 | -0.133 | 0.011 | 0.03 | -0.004 | -0.001 | 0.001 | 0.088 | 0.007 | -0.46 (active) |
| CPQ (UniProt Q9Y646) | -0.144 | -0.27 (active) | -0.036 | 0.062 | -0.011 | -0.039 | -0.021 | -0.006 | 0.032 | -0.035 |
| COMMD2 (UniProt Q86X83) | -0.004 | -0.264 | 0.07 | -0.088 | -0.022 | -0.005 | -0.108 | 0.134 | 0 | -0.209 |
| CPSF7 isoform 3 (UniProt Q8N684) | 0.077 | 0.039 | 0.053 | -0.042 | 0.004 | -0.015 | -0.014 | -0.029 | -0.001 | 0.006 |
